ALDH1A1 block = blocks purified human ALDH1A1 activity. P00352. Purified ALDH1A1, NADH fluorescence, propionaldehyde substrate. Potency, µM (series often up to 75.3 µM), for the others: at the top dose activity, negative = inhibition, usual class: inhibitors. 220,000 tested, 7.3% active. AID 1030;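 note: potency is the fitted concentration of half-maximal effect; plate controls were no enzyme wells and a reference inhibitor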
Target sequence (P00352 whole entry, looked up): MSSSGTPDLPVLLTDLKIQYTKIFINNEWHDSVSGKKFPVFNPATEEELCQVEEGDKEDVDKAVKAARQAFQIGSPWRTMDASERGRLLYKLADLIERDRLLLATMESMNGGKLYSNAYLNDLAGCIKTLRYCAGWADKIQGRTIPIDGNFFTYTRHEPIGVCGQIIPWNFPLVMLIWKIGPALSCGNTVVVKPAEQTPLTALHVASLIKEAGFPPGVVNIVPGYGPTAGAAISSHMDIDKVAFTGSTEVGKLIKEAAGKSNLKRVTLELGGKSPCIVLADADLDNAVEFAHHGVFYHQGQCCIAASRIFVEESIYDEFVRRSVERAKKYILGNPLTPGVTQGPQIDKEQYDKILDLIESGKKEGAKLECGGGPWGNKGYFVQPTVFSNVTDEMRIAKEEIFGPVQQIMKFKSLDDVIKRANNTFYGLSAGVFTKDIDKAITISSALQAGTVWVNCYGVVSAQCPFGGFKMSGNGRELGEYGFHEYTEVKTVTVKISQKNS
KinaseGlo FLuc = counter-screen: inhibitors of Kinase-Glo firefly luciferase | Q27757 | Kinase-Glo luciferase, ATP luminescence, 8 min | Potency, µM (highest dose often 38.3 µM), without a hit: at the highest dose activity change, negative = inhibition, hits mostly inhibitors | 200,000 tested, 0.28% active | AID 1379; active = well fitted inhibition curve with a large enough effect; inconclusive = small, poorly fitted or top-dose-only effect; note: potency is the fitted concentration of half-maximal effect; nearly all actives have a fitted effect of over 60% in size
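Inhibition of Kinase-Glo luciferase light generation was assessed at 10 uM ATP in pH 7.2 imidazole buffer, with luminescence measured after eight minutes at ambient temperature.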
IMPase cell inh = cell-permeable inhibitors of inositol monophosphatase (IMPase); P97697; CHO-M1 cells, IP1 accumulation, HTRF TR-FRET ratio; 120,000 tested, under 10 active; inhibition (IP1 accumulation), % at 46.1 µM; active = well fitted curve in the direction sought with a large enough effect in the signal ratio, not every such curve was filed as active; inconclusive = small, poorly fitted or top-dose-only effect, or a change in a side signal; inactive = no such curve, though single readings can be large or run the other way; the % refers to the signal ratio;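 note: cells stimulated with carbachol in lithium chloride buffer; plate controls were DMSO basal wells for no effect and reference inhibitor wells for full effect; higher means more IMPase inhibition seen as more IP1 and lower FRET ratio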
Target sequence (P97697 whole entry, looked up): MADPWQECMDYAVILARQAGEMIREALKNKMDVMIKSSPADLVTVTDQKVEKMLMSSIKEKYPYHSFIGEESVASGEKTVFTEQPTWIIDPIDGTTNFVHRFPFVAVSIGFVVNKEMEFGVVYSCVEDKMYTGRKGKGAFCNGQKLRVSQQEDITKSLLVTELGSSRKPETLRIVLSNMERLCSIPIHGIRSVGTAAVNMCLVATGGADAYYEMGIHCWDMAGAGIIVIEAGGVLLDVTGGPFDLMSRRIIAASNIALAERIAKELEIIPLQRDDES
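Carbachol-driven Gq signalling in CHO-M1 cells (2000/well) generates IP1. Compounds that block IMPase raise IP1 and so reduce the FRET signal from Eu-anti-IP1 and d2-IP1 after a 10 min room-temperature lysis.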
LMNA splice mod = changes lamin A minigene splicing in HeLa cells; Potency, µM (doses to about 46.1 µM), for inactives: top-dose ratio change, negative = inhibition, actives largely listed as inhibitors; AID 1487; HeLa LMNA splicing GFP/RFP minigene ratio, 48 h; 200,000 tested, 0.01% active; active = well fitted inhibition curve with a large enough effect in the signal ratio, with a control signal flat, not every such curve was filed as active; inconclusive = small, poorly fitted or top-dose-only effect, or effect the other way, or a change in a side signal; the % refers to the signal ratio; note: potency is the fitted concentration of half-maximal effect
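S3 HeLa cells stably expressing lamin A-EGFP splicing minigene plus DsRed2, 600 cells/well, 48 h compound exposure at 37C. Laser-scanning cytometry; analysed as GFP (500-530 nm)/RFP (575-640 nm) total intensity ratio; 0.5% DMSO vehicle.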
PNC inhibitor = perinucleolar compartment assembly inhibition. activity change (PNC), negative = inhibition, % at 10 µM. 140,000 tested, 3.1% active. PC3M PTB-GFP, PNC prevalence imaging, 16 h; active compounds read low;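 active = readout at or below -70, meaning at least 70% loss of cells showing the perinucleolar compartment, a nuclear body marking cancer cells; inconclusive = readout between -30 and a set limit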;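 note: plate controls were DMSO wells for no effect and camptothecin positive control wells for full effect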
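Read-out is percentage of cells bearing a perinucleolar compartment, from automated 20x imaging of fixed, Hoechst-stained PC3M PTB-GFP cells. Cells were seeded 4 h, then exposed 16 h to compound (23 nl of library stock) in duplicate plates.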
HPGD block = blocks human HPGD enzyme activity | Potency, µM, inactives show top-dose activity change, negative = inhibition, most hits filed as inhibitors | P15428 | purified HPGD, NADH fluorescence kinetic, PGE2 substrate | 150,000 tested, 4.3% active; note: potency is the fitted concentration of half-maximal effect
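20 nM HPGD preincubated 15 min at room temperature with compound in 50 mM Tris-HCl pH 8, 0.01% Tween 20. Started with 1 mM NAD+ and 30 uM prostaglandin E2; NADH fluorescence (360/450 nm) read 5 times over 30-s intervals, last minus first.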
* hit, by the source's call; ? = inconclusive; nt = no result given; [ ] = dose if it differs, or a comment. Sampled rows, rich in hits. Any-hit rate of the full collection: about 10%. Unless noted, calls come from the whole dose curve; as a rule, active = well fitted inhibition curve with a large enough effect (not every such curve was filed as active); inconclusive = small, poorly fitted or top-dose-only effect, or another doubt; inactive = no such curve, though single readings can be large or run the other way. Unless noted, % is set by controls: 0 for no effect and ±100 for the full control effect.

SMILES | ALDH1A1 block | KinaseGlo FLuc | IMPase cell inh | LMNA splice mod | PNC inhibitor | HPGD block
COc1ccc(-c2cc(C(=O)N3CCCCC3)no2)cc1OC | -9% | -5% | 2 | 2% | ? | 14µM*
Cc1ccc(OCC(=O)N2CCN(c3ccc([N+](=O)[O-])c(N4CCOCC4)c3)CC2)cc1 | -15% | 1% | 4 | -1% | 14 | -7%
O=C1CC(Nc2ccc(N3CCOCC3)cc2)C(=O)N1c1ccccc1F (centres undefined) | 14µM* | -2% | 0 | -9% | 35 | -14%
O=C(Cc1cccs1)NCc1ccccc1 | 4% | -3% | 6 | -1% | -4 | 20µM*
N#CCCn1c(=O)c(-c2cc(F)cc(F)c2)nc2cnc(Oc3cccc(Cl)c3)nc21 | ? | -2% | nt | nt | nt | ?
[N-]=[N+]=CC(=O)C(Cc1ccccc1)N1C(=O)c2ccccc2C1=O (centres undefined) | 2.8µM* | -4% | 2 | 2% | 11 | -13%
CC(=O)OC1CC(OC(C)=O)[C@]2(C)C(CC(OC(C)=O)[C@]3(C)C2CC[C@@]2(C)C(c4ccoc4)OC(=O)C4O[C@]432)C1(C)C (some centres undefined) | 0% | -2% | nt | nt | nt | 7%
Cc1cc(C)cc(NC(=O)CCC(=O)Nc2cc(C)on2)c1 | -3% | 2% | 9 | -10% | -100* | -17%
Cc1ccnc(NS(=O)(=O)c2ccc(NS(=O)(=O)c3ccccc3)cc2)n1 | ? | 3% | -8 | 7% | -100* | -10%
COc1ccc(CNC(=O)COC(=O)C2CC3C=CC2C3)cc1 (centres undefined) | 11µM* | 4% | 8 | -5% | 5 | ?
CN1c2ccsc2C(O)=C(C(=S)Nc2ccc(F)c(Cl)c2)S1(=O)=O | 9.5µM* | 3% | -4 | ? | -17 | ?
C=CCOC(=O)N[C@H](/C(C(=O)OC)=C(\C)NCc1ccccc1)c1ccc(Br)cc1 | ? | -8% | nt | nt | nt | 0%
O=C(NCc1ccco1)C1CCN(C(=O)c2cc3sccc3n2Cc2ccc(F)cc2)CC1 | 4.5µM* | 1% | 10 | ? | ? | -14%
COc1ccc(N(C(=O)CNC(=O)c2ccco2)C(C(=O)NC2CCCCC2)c2ccco2)cc1 (centres undefined) | 0% | 1% | -4 | -2% | -127* | -5%
Cc1ccc(C(=O)CN2C(=O)c3ccccc3S2(=O)=O)cc1 | -6% | nt | nt | nt | nt | nt
CCCCSc1nnc([C@H](C)NC(=O)OC(C)(C)C)o1 | 22µM* | 1% | -2 | 4% | ? | -30%
Cc1c(NC(=S)N/C(=N/S(=O)(=O)c2ccc(Cl)cc2)c2ccccc2)c(=O)n(-c2ccccc2)n1C | 8.9µM* | nt | nt | nt | nt | nt
S=C1Nc2ccccc2Sc2ccc(Cl)cc21 | -8% | -3% | nt | -12% | -6 | -19%
COCCn1c(SCC(=O)N2CCCc3ccccc32)nc2cccnc21 | 3.2µM* | 0% | 8 | 2% | ? | -10%
O=C(CSc1n[nH]c(-c2ccccc2Cl)n1)N1CCN(c2ccccc2F)CC1 | nt | nt | nt | -9%[46 µM] | nt | nt
CC1(C)OC(C(O)(c2cc(F)c(F)c(F)c2)c2cc(F)c(F)c(F)c2)C(C(O)(c2cc(F)c(F)c(F)c2)c2cc(F)c(F)c(F)c2)O1 (centres undefined) | 9%[13.5 µM] | nt | nt | nt | nt | nt
Cc1oc(-c2ccc3c(c2)OCCO3)cc1C(=O)O | ? | 13µM* | -1 | 8% | 26 | ?
Cc1cccc(N(CC(N)=O)C2SC(=O)N(Cc3cccc(C(=O)O)c3)C2=O)c1 (centres undefined) | nt | nt | -3 | nt | nt | nt
CC1=NOC(=O)/C1=C\c1ccc(-c2ccc(Br)cc2)o1 | 10µM* | -8% | nt | nt | nt | nt
CC(=O)Nc1sc(C)c(C)c1C(=O)OC(C)C | 22µM* | -2% | nt | 2% | ? | -16%
SMILES | ALDH1A1 block | KinaseGlo FLuc | IMPase cell inh | LMNA splice mod | PNC inhibitor | HPGD block
CC1CCN(CC(=O)NCCc2ccc(F)cc2)CC1 | ? | 1% | nt | nt | nt | nt
Cc1oc(-c2ccccc2Cl)nc1Cn1c(SCc2cccc(F)c2)nc2cccnc21 | nt | nt | nt | -10%[46 µM] | nt | nt
COc1ccc(S(=O)(=O)N2CCSC2c2ccccc2)cc1 (centres undefined) | 25µM* | 2% | -1 | ? | 30 | -19%
COc1ccccc1-c1ccc2ncnc(N(C)C)c2c1 | -8% | -4% | nt | ? | nt | 14µM*
c1ccc(-c2csc(Nc3cccnc3)n2)nc1 | 3% | 0% | 4 | -11% | -9 | -5%
CO[C@H]1COC(=O)[C@H]2CCCN2C(=O)C/C=C\[C@@H](C)[C@H](OC)COC(=O)[C@@H](OCc2ccccc2)/C=C\[C@@H]1C | -6%[13.5 µM] | nt | nt | nt | nt | nt
CC(=O)C1=C(O)C=C2Oc3c(C(C)=O)c(O)c(C)c(O)c3C2(C)C1=O (centres undefined) | -4% | -1% | nt | nt | nt | -5%
C=CCSc1nc2c(c(=O)[nH]c(=O)n2C)n1C/C=C(/C)Cl | ? | -2% | 6 | 5% | -28 | -25%
Cc1ccc(C)c(N/N=C2\CCCNC2=O)c1 | 0% | -1% | nt | 3% | 32 | -21%
Cc1cc(SCC(=O)c2cc3ccccc3o2)nc2ccccc12 | 28µM* | -5% | 4 | 3% | ? | 35µM*
COc1ccc(CCNc2nc(SCc3cccc(Cl)c3)nc3ccccc23)cc1OC | nt | nt | nt | 8%[46 µM] | nt | nt
COc1ccc(NC(=O)CNC(=O)c2cccs2)cc1Cl | -3% | 0% | nt | nt | nt | nt
COc1ccccc1C(=O)Nc1ccc(C(=O)OCc2cc(=O)n3ccsc3n2)cc1 | nt | nt | nt | -13%[46 µM] | nt | nt
O=C(Nc1nnc(C2CCCC2)s1)C1CCC1 | ? | 13% | 0 | -16% | -127* | -2%
Cc1c(CCOC(=O)CC23CC4CC(CC(C4)C2)C3)sc[n+]1Cc1ccccc1 | ? | -5% | -3 | 4% | 36 | 6%
C=CC(=O)CC | 2µM* | nt | nt | nt | nt | -2%
Cc1ccc(C)c(OCCOCCN2CC(C)OC(C)C2)c1C (centres undefined) | 16µM* | -5% | 10 | 9% | ? | -9%
CNC(=S)N1N=C(c2ccc(C)cc2)CC1c1cc(OC)ccc1OC (centres undefined) | -4% | 1% | nt | 1%[46 µM] | nt | nt
CCOC(=O)c1sc(=S)n(-c2cc(F)ccc2F)c1N | 20µM* | 2% | -4 | ? | -6 | 25µM*
CC(=O)Nc1ccc(NC(=O)C2CCN(c3c(NC(C)=O)c(C)nn3-c3ccccc3)CC2)cc1 | nt | nt | nt | -10%[46 µM] | nt | nt
CCN(CC)CC[n+]1ccc2c(C)c3[nH]c4ccc(O)cc4c3c(C)c2c1 | 6%[13.5 µM] | -9%[7.66 µM] | nt | nt | nt | ?
COc1ccc(/C=C2/SC(=O)NC2=O)cc1 | -6% | 1% | nt | 23%[46 µM] | nt | nt
CN(C(=O)COc1cc(=O)n(C)c2ccccc12)c1ccc(Cl)cc1 | ? | 3% | 2 | -7% | 12 | -9%
CC(Sc1nnc(Nc2ccccc2)s1)C(=O)NC1CCCc2ccccc21 (centres undefined) | 32µM* | 3% | 7 | ? | ? | -26%
O=C(c1ccc(F)cc1)N1CCN(CCc2ccncc2)CC1 | nt | nt | nt | -2%[46 µM] | nt | nt
